Compound activity deposited in PubChem BioAssay by National Center for Advancing Translational Sciences (NCATS).
Sampled rows, rich in hits. Any-hit rate of the full collection: about 21%.
Pf growth 96h: inhibits malaria parasite growth, 96 h; P. falciparum luciferase reporter growth, 96 h; Potency, µM (series often up to 28.7 µM), for the others: at the highest dose activity change, negative = inhibition, most hits filed as inhibitors; actives 6.9% (n = 320,000); further: potency means the concentration at half of the fitted maximal effect; on the % scale 0 is the no-effect control and ±100 the full control effect
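Delayed-death screen, second-generation endpoint: infected erythrocytes, 2% hematocrit, 0.05% parasitemia final; 96 hours at 37 C, 5% CO2; luciferase detection reagent; luminescence decrease equals reduced growth.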
Cycloheximide cs: counter-screen for Shiga toxin inhibitors: cycloheximide protein synthesis inhibition; max response, %; cell reporter, cycloheximide protein synthesis inhibition counterscreen; actives 12% (n = 300,000); in the data active means max response mostly above about 13%, no sharp cut-off; inactive means mostly below about 14%; further: read at 38.3 µM for the half of the compounds with a filed dose; 0% is about no effect
Shiga inhibitor: blocks Shiga toxin action in Vero cells | inhibition, % at 38.7 µM | actives 9.2% (n = 290,000) | Vero cells, Shiga toxin protein synthesis inhibition reporter | AID 2315; in the data active means inhibition mostly above about 28%, no sharp cut-off; inactive means mostly below about 43%; further: 0% is about no effect
Pf growth 48h: P. falciparum growth inhibition at 48 hours (one generation). P. falciparum luciferase growth in erythrocytes, 48 h. Potency, µM (titrated, usually from 28.7 µM), inactives show at the highest dose activity change, negative = inhibition, usual class: inhibitors. actives 5.9% (n = 310,000). AID 504832; further: potency means the concentration at half of the fitted maximal effect; on the % scale 0 is the no-effect control and ±100 the full control effect
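Growth was read as firefly luciferase luminescence after a 48 h, 37 C, 5% CO2 exposure of compounds to reporter-bearing P. falciparum cultures (0.1% parasitemia, 2% hematocrit final) in Albumax-supplemented RPMI 1640.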
The depositor's hits bear a star; ? = inconclusive; · = no result shown. Unless noted, the call rests on the fitted dose curve; in most records, active means well fitted inhibition curve with a large enough effect; inconclusive means small, poorly fitted or top-dose-only effect, or another doubt; inactive means no such curve, though single readings can be large or run the other way.

SMILES	Pf growth 96h	Cycloheximide cs	Shiga inhibitor	Pf growth 48h
Cc1ccc(N(CC2CO2)S(=O)(=O)c2ccc([N+](=O)[O-])cc2)cc1 (stereo not drawn)	-9%	-5	2	-6%
COc1cccc(NC(=O)C2CCCN(S(=O)(=O)c3cccc4cccnc34)C2)c1 (stereo not drawn)	?	-2	-14	?
Fc1ccccc1-c1csc(=Nc2cccnc2)n1CC1CCCO1 (stereo not drawn)	12µM*	5	7	8.3µM*
O=C(N/N=C/c1ccc2c(c1)OCO2)c1ccc(COc2cccc3cccnc23)cc1	?	36*	82*	?
COc1ccc(-c2csc(Nc3ccccc3)n2)cc1	52%	29*	97*	55%
CCn1c(SCC(=O)N2CCOCC2)nc2c([nH]c3ccccc32)c1=O	13µM*	-3	-4	?
Cc1ccc(Cl)c(NC(=O)CCl)c1Cl	12µM*	3	7	?
COc1cccc(C(=O)Nc2ccc(-c3nnc(-c4ccco4)o3)cc2)c1	?	17*	57	4.7µM*
C[C@]12CC[C@H]3C(=CCc4cc(O)ccc43)[C@@H]1CCC2=O	?	16*	34	?
COc1ccc(CC(=O)Nc2c(C(N)=O)oc3ccccc23)cc1OC	-1%	-4	14	-8%
Brc1c(C[n+]2ccccc2)nc2ccccn12	?	-3	21	?
C=CCOc1c(Cl)cc(CNc2ccc3[nH]c(=O)[nH]c3c2)cc1OC	2%	-3	16	-2%
COc1ccc(NC(=O)c2cccc(NC(=O)C(C)C)c2)c([N+](=O)[O-])c1	?	22*	22*	70%
Clc1ccc(CN2CCC(Cc3ccccc3)CC2)cc1	8.3µM*	-6	-11	-8%
Cc1ccsc1C(=O)N/N=C/c1ccc2c(c1)OCO2	413%	42*	78*	414%
Cc1ccc(CN2CCN(CC(=O)N3CCC4(CC3)OCCO4)C2=O)cc1	3.7µM*	-2	-17	·
CCC1CCCCN1CCCNC(=O)c1nn(C)c2c1CS(=O)(=O)c1ccccc1-2 (stereo not drawn)	13%	-2	-8	5%
N#CCCN(C(=O)COC(=O)Cc1c[nH]c2ccccc12)c1ccccc1	12%	·	·	-17%
O=C(NN=C1CCCC1)C1COc2ccccc2O1 (stereo not drawn)	?	12	-2	-19%
Cc1ccc(NC(=O)COC(=O)c2ccco2)cc1	43%	37*	54*	28%
Cc1cc(C)nc(NC(=O)CSc2nc3ccccc3s2)n1	12%	33*	83*	·
N=C1/C(=C/c2cccn2Cc2ccc(Cl)cc2)C(=O)N=C2SC=CN12	-19%	-2	-9	?
CCC(Cc1ccccc1)NC(=O)C1CCN(S(=O)(=O)c2ccc3c(c2)CC(C)N3C(C)=O)CC1 (stereo not drawn)	?	-1	1	?
CCc1nc(N2CCN(C(=S)NCCCOC)CC2)c2c3c(sc2n1)CCCC3	4%	0	-9	?
O=C(Nc1ccc(Br)cc1)Nn1cnnc1	1%	11*	21	103%
SMILES	Pf growth 96h	Cycloheximide cs	Shiga inhibitor	Pf growth 48h
COc1ccc(Br)cc1/C=N/NC(=O)c1cccnc1	234%	1	-10	-16%
CCN1C(=NCc2cc(OC)c(OC)c(OC)c2)N[C@@H](c2cccc(C(F)(F)F)c2)C(C(=O)OC)=C1C	2.6µM*	1	-12	?
Cc1ccc(-n2c(=O)[nH]c3ncccc3c2=O)cc1	-2%	1	-4	10%
Cc1ccc(C)c(OCC(=O)NC2CCCCCC2)c1	-6%	27*	11	3%
CN(O)/C=c1/ccc2c(n1)C(=O)C=CC=2	12µM*	-4	5	8.3µM*
CC(=O)N1CCN(S(=O)(=O)c2cccc(C(=O)NC3CC3)c2)CC1	-12%	·	·	1%
COCCN(C(=O)COC(=O)c1cc(C)oc1C)c1c(N)n(Cc2ccccc2)c(=O)[nH]c1=O	8%	·	·	?
CCCC(=O)Nc1ccc(C(=O)N/N=C/c2ccc([N+](=O)[O-])o2)cc1	1.7µM*	9	15	-92%
CCN(CC)S(=O)(=O)c1ccc2oc(C(=O)N3CCOCC3)c(C)c2c1	?	-2	0	-29%
CCc1cccc(C)c1NC(=S)N(Cc1cccnc1)Cc1ccco1	12µM*	0	-10	?
CCO/C=C/C(=O)N(C)CCC#N	12µM*	-2	-6	13%
CCOc1ccc(S(=O)(=O)Nc2ccn(C)n2)cc1	-18%	·	·	-7%
O=C(Nc1cccc(Cl)c1)Nc1ccc2c(c1)C(=O)OC2	17%	17	24	18%
COc1ccc(CNC(=O)COc2cc3c(c4oc(=O)cc(C)c24)CCC(C)(C)O3)cc1OC	7.4µM*	2	-5	10µM*
CC1(C)CC(NC(=O)c2cccc(S(=O)(=O)Nc3cccc(Cl)c3)c2)CC(C)(C)N1	4.7µM*	·	·	13µM*
Cc1cccc(/C(N)=N/OC(=O)COc2ccc(Cl)cc2)c1	2.9µM*	-3	18	?
COc1ccc(/C=C(/NC(=O)c2ccco2)C(=O)N2CCCCCC2)cc1OC	12µM*	2	-6	3%
O=S(=O)(c1cccc(F)c1)N1CCN(S(=O)(=O)c2ccc3c(c2)OCCO3)CC1	·	3	17	·
CCOc1cc(C(=O)Nc2ccc3c(c2)OCO3)ccc1OC(F)F	9.3µM*	23*	52	46%
CN(CC(=O)Nc1ccc(Cl)cc1)S(=O)(=O)c1cccc2cccnc12	?	-1	-4	·
Cc1ccc(NC2CCCN(C(=O)c3ccoc3)C2)cc1C (stereo not drawn)	10µM*	6	22	0%
CCN(CC)S(=O)(=O)c1cccc(NC(=S)NC(=O)/C=C/c2ccc(S(=O)(=O)N3CCOCC3)cc2)c1	4.7µM*	-2	-5	?
Cc1cccc(N2C(=N)SCC2=O)c1C	99%	-2	-5	4%
CCN(CC)CCCn1c2c(c(SCC(=O)Nc3nc(C)cs3)nc1=O)CCC2	-2%	·	·	0%
COc1ccc(NC(=O)c2cc(Br)c(Br)s2)cn1	20%	24*	91*	-13%
N#CC1=C(N)Oc2cc3ccccc3cc2C1c1cccnc1 (stereo not drawn)	?	-7	-12	?
